Measurements taken from PubChem BioAssay (Tox21).
Where “and” joins values, the source holds several entries; their conditions need not be identical. Equal values may be shown once. Records with an inconclusive call do not appear. Entries that show only a call come without a potency. More than one record can exist for a structure, and the calls need not agree. Calls of active or inactive are those of the source. Unless noted, calls come from the whole dose curve; as a rule, active = well fitted curve in the direction sought with a large enough effect in the repeat runs; inconclusive = weak or mixed curves; inactive = no such curve, though single readings can be large; an effect the other way counts as inactive or inconclusive.

Tests used:
[1] = qHTS assay to identify small molecule antagonists of the estrogen related receptor (ERR) signaling pathway from Tox21 library - cell viability counter screen (AID 1224834); note: nearly all actives have a fitted effect of over 30% in size; note: potency is the fitted concentration of half-maximal effect
Summary of the method: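 In this quantitative HTS format, ERR cells receive compounds in DMSO and are incubated for 17.5 h at 37 C. Live-cell protease activity is then detected with CellTiter-Fluor.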

[2] = biological target: Luciferin 4-monooxygenase (Photinus pyralis) (UniProt P08659); test: qHTS assay to identify small molecule inhibitors of firefly luciferase (AID 1224835); note: nearly all actives have a fitted effect of over 25% in size; note: potency is the fitted concentration of half-maximal effect
Sequence of Luciferin 4-monooxygenase (Photinus pyralis) (P08659 whole entry, looked up): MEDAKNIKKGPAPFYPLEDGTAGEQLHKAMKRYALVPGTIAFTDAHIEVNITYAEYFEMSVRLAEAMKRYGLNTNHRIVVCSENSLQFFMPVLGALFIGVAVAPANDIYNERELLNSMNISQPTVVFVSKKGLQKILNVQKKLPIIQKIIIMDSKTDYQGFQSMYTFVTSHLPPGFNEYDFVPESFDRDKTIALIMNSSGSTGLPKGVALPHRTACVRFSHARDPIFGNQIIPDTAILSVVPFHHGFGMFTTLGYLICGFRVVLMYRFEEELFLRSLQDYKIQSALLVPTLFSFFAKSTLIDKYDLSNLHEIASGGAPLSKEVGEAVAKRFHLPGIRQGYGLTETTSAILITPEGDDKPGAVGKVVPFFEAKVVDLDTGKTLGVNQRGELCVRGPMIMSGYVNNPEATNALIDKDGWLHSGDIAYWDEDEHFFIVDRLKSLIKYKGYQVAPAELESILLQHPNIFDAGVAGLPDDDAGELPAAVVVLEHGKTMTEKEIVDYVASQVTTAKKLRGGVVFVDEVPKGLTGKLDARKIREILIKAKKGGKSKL
Summary of the method: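 Quantitative HTS format; KM concentrations of both substrates. Purified P. pyralis FLuc activity quantified from luminescence images.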

[3] = qHTS assay to identify small molecule agonists of the constitutive androstane receptor (CAR) signaling pathway - cell viability counter screen (AID 1224836); note: series mostly up to about 92 µM; nearly all actives have a fitted effect of over 45% in size
Summary of the method: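 23 h treatment, 37 C, 5% CO2. Cell line: HepG2 stably expressing hCAR with a CYP2B6-2.2kb construct. Co-treatment: PK11195, 0.75 uM final. Read-out: CellTiter-Fluor fluorescence intensity.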

[4] = qHTS assay to identify small molecule antagonists of the constitutive androstane receptor (CAR) signaling pathway - cell viability counter screen (AID 1224837); note: series mostly up to about 92 µM; nearly all actives have a fitted effect of over 45% in size
Summary of the method: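 In quantitative HTS format, compounds at 15 concentrations were applied to HepG2 cells double-transfected with hCAR and CYP2B6-2.2kb under 50 nM CITCO stimulation; live-cell protease activity was read after 23 hr via CellTiter-Fluor.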

[5] = biological target: Nuclear receptor subfamily 1 group I member 3 (Homo sapiens) (UniProt Q14994); test: qHTS assay to identify small molecule antagonists of the constitutive androstane receptor (CAR) signaling pathway (AID 1224838); note: nearly all actives have a fitted effect of over 40% in size
Sequence of Nuclear receptor subfamily 1 group I member 3 (Homo sapiens) (Q14994 whole entry, looked up): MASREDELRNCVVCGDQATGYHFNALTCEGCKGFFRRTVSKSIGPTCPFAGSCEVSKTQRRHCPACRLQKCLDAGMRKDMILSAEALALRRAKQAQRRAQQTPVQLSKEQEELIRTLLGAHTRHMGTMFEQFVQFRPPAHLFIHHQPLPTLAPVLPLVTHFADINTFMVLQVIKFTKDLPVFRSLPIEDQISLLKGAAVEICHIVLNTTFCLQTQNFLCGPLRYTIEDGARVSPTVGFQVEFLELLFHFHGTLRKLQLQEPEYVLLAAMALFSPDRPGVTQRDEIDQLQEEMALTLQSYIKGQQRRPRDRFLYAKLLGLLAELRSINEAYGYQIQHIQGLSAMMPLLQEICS
Summary of the method: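 CITCO-stimulated (50 nM final) HepG2 cells stably transfected with hCAR and CYP2B6-2.2kb luciferase were exposed to compounds at 15 concentrations for 24 h at 37 C/5% CO2. A luciferase reagent was added and luminescence recorded after 30 min.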

[6] = biological target: Nuclear receptor subfamily 1 group I member 3 (Homo sapiens) (UniProt Q14994); test: qHTS assay to identify small molecule agonists of the constitutive androstane receptor (CAR) signaling pathway (AID 1224839); note: nearly all actives have a fitted effect of over 15% in size; note: potency is the fitted concentration of half-maximal effect;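 for activation: HepG2 cells stably carrying human CAR and a CYP2B6 luciferase reporter; series mostly up to about 92 µM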
Summary of the method: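 Compounds tested at 15 concentrations on HepG2 cells stably harbouring hCAR and CYP2B6-2.2kb reporter constructs, co-treated with PK11195 (0.75 uM final), 24 h at 37 C; luminescent reporter signal quantified.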

[7] = qHTS assay to identify small molecule antagonists of the estrogen related receptor signaling pathway with the pleiotropic PPARgamma coactivator (PGC) from Tox21 10K library - cell viability counter screen (AID 1224840; active = well fitted cell-killing curve with a large enough effect in the repeat runs, not every such curve was filed as active; note: nearly all actives have a fitted effect of over 40% in size)
Summary of the method: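 Viability counter screen, PGC/ERR cells: 17.5 h compound exposure at 37 C, CellTiter-Fluor fluorescence endpoint.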

[8] = qHTS assay to identify small molecule agonists of the hypoxia (HIF-1) signaling pathway - cell viability counter screen (AID 1224844; calls by dose curve; note: nearly all actives have a fitted effect of over 50% in size)
Summary of the method: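 Same wells as the HIF-1 reporter screen; ME-180 cells carrying HRE-bla, 17 hr treatment at 37C; CellTiter-Glo luminescence read after 30 min at room temperature.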

[9] = qHTS assay to identify small molecule agonists of the hypoxia (HIF-1) signaling pathway (AID 1224846; active = well fitted activation curve with a large enough effect in the signal ratio in the repeat runs, not every such curve was filed as active; the % refers to the signal ratio)
Summary of the method: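 In ME-180 cells bearing an HRE-bla construct, 17 h treatment with DMSO-dissolved compounds at 37C was followed by CCF4-AM loading to quantify reporter induction.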

[10] = qHTS assay to identify small molecule agonists of H2AX - cell viability counter screen (AID 1224847; calls by dose curve; note: top concentration of the series differs between compounds; nearly all actives have a fitted effect of over 30% in size)
Summary of the method: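 Compounds tested at 15 concentrations were incubated 3 hr at 37C with wild-type CHO-K1 cells; cellular ATP-based luminescence (CellTiter-Glo) indicated viability.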

[11] = qHTS RealTime-Glo MT Cell Viability Assay in HepG2 cells - 24 hour (AID 1224867); note: nearly all actives have a fitted effect of over 50% in size
Summary of the method: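 HepG2 cells (600/well) were dispensed with RealTime-Glo reagents, incubated 5 h at 37 °C, then treated with compounds in DMSO for up to 40 h. Nonlytic NanoLuc luminescence reflecting viable cells was read at each stated time point.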

[12] = qHTS RealTime-Glo MT Cell Viability Assay in HEK293 cells - 32 hour (AID 1224868); note: nearly all actives have a fitted effect of over 50% in size; note: potency is the fitted concentration of half-maximal effect
Summary of the method: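 HEK293 cells seeded with NanoLuc/prosubstrate reagent, rested 5 h at 37 C, then dosed and kept at 37 C up to 40 h. Nonlytic real-time luminescence from viable cells read at 0, 8, 16, 24, 32 and 40 h.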

[13] = A CellTox Green Cytotoxicity Assay to monitor cytotoxicity in HEK293 cells - 0 hour (AID 1224869); note: nearly all actives have a fitted effect of over 50% in size
Summary of the method: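 Homogeneous no-lysis format: HEK293 cell suspension mixed with CellTox Green reagent, seeded, incubated 5 h at 37 C/5% CO2, then dosed by pintool with compound in DMSO.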

[14] = qHTS assay to identify small molecule agonists of H2AX (AID 1224845; active = well fitted activation curve with a large enough effect in the signal ratio in the repeat runs, not every such curve was filed as active; the % refers to the signal ratio)
Summary of the method: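 Wild-type CHO-K1 cells plated overnight, then exposed 3 hr at 37C to compounds at 15 concentrations (0.76% DMSO). Lysed, then HTRF anti-pH2AX(S139)-cryptate/anti-H2AX-d2 detection after 24 hr at room temperature; emissions 665 and 620 nm.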

[15] = qHTS RealTime-Glo MT Cell Viability Assay in HepG2 cells - 40 hour (AID 1224870); note: nearly all actives have a fitted effect of over 50% in size
Summary of the method: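 HepG2 cells mixed with RealTime-Glo MT reagents (NanoLuc plus cell-permeant prosubstrate) were seeded at 600 cells/well, incubated 5 h at 37 C/5% CO2, then pinned with compounds in DMSO; nonlytic luminescence tracked viability during 40 h treatment.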

[16] = biological target: Thyrotropin receptor (Homo sapiens) (UniProt P16473); test: qHTS assay to identify small molecule agonists of the thyroid stimulating hormone receptor (TSHR) signaling pathway (AID 1224843; calls by dose curve; note: nearly all actives have a fitted effect of over 45% in size)
Sequence of Thyrotropin receptor (Homo sapiens) (P16473 whole entry, looked up): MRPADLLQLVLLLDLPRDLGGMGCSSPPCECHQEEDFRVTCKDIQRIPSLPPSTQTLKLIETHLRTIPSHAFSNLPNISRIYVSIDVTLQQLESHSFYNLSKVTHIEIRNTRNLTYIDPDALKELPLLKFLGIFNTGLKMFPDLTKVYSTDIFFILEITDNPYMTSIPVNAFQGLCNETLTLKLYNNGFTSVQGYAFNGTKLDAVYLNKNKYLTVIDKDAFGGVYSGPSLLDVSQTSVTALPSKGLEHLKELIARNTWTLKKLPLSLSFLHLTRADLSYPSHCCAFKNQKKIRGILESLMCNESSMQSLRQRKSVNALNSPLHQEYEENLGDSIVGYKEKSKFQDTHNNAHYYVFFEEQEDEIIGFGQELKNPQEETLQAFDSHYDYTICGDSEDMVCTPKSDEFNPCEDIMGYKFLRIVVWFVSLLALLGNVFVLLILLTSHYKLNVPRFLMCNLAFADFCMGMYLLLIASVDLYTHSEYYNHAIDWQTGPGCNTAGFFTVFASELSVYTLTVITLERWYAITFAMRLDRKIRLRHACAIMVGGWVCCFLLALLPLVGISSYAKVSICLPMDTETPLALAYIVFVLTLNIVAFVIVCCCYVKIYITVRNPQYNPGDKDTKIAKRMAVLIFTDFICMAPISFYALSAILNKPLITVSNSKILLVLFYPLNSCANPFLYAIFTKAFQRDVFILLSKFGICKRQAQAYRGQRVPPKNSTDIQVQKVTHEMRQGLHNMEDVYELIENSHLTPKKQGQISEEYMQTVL
Summary of the method: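 Compounds are titrated over 15 concentrations, in triplicate, onto TSHR-HEK293 cells seeded at 800/well. Plates sit 30 min at room temperature before cAMP-d2 and anti-cAMP cryptate are added; signal is read after a further hour.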

Row | Structure (SMILES) | Potency [1] | Potency [2] | Potency [3] | Potency [4] | Potency [5] | Potency [6] | Potency [7] | Potency [8] | outcome [9] | Potency [10] | outcome [11] | Potency [12] | Potency [13] | Potency [14] | outcome [15] | Potency [16]
1 | CCCCOC(=O)CCCCCCCCC(=O)OCCCC | inactive | inactive | inactive | inactive | inactive | inactive | inactive | inactive | inactive | inactive | inactive | inactive | inactive |  |  | 
2 | NC(=O)N1c2ccccc2C=Cc2ccccc21 | inactive | inactive | inactive | inactive | inactive | inactive | inactive | inactive | inactive | inactive | inactive | inactive | inactive |  |  | 
3 | CC(O)COc1ccccc1 (stereo unspecified) | inactive | inactive | inactive | inactive | inactive | inactive | inactive | inactive | inactive | inactive | inactive | inactive | inactive | inactive | inactive | 
4 | C[C@]12C[C@H](O)[C@H]3[C@@H](CCC4=CC(=O)CC[C@@]43C)[C@@H]1CC[C@@H]2C(=O)CO | inactive | inactive | inactive | inactive | inactive | inactive | inactive | inactive | inactive | inactive | inactive | inactive | inactive | inactive | inactive | 
5 | C[C@]12C=CC(=O)C=C1CC[C@@H]1[C@@H]2C(=O)C[C@@]2(C)[C@H]1CC[C@]2(O)C(=O)CO | inactive | inactive | inactive | inactive | inactive |  | inactive | inactive | inactive | inactive | inactive | inactive | inactive | inactive | inactive | inactive
6 | CC(=O)OC/C=C(C)/C=C/C=C(C)/C=C/C1=C(C)CCCC1(C)C | inactive | inactive | inactive | inactive | inactive | inactive | inactive | inactive | inactive | inactive | inactive | inactive | inactive | inactive | inactive | 
7 | CN/C(=C\[N+](=O)[O-])NCCSCc1ccc(CN(C)C)o1 | inactive | inactive | inactive | inactive | inactive | inactive | inactive | inactive |  | inactive | inactive | inactive | inactive |  | inactive | inactive
8 | NC(=O)NO | inactive | inactive | inactive | inactive | inactive |  | inactive | inactive |  | inactive | inactive | inactive | inactive |  |  | 
9 | COCCOCCOC | inactive | inactive | inactive | inactive | inactive | inactive | inactive | inactive | inactive | inactive | inactive | inactive | inactive |  | inactive | 
10 | O=c1c(-c2ccc(O)cc2)coc2cc(O)cc(O)c12 | inactive | 13.9 µM (active) and 11.2 µM (active) and 9.77 µM (active) | inactive | inactive | inactive | 15.1 µM (active) and 9.69 µM (active) and 13.3 µM (active) | inactive | inactive | inactive | inactive | inactive | 24.5 µM (active) | inactive |  | inactive | 
11 | Nc1cccc(N)c1 | inactive | inactive | inactive | inactive | inactive | inactive | inactive | inactive | inactive | inactive | inactive | inactive | inactive |  | inactive | 
12 | NCCNc1cccc2ccccc12 | 68.5 µM (active) and inactive | inactive | inactive | inactive | inactive | inactive | inactive | inactive | inactive | inactive | inactive | 54.9 µM (active) and 53.6 µM (active) and inactive | inactive |  |  | 
13 | CCCCC/C(C=O)=C\c1ccccc1 | inactive | inactive | inactive | inactive | inactive | inactive | inactive | inactive | inactive | inactive | inactive | inactive | inactive | inactive | inactive | 
14 | CCN1CCCC1=O | inactive | inactive | inactive | inactive | inactive | inactive | inactive | inactive | inactive | inactive | inactive | inactive | inactive | inactive |  | 
15 | N[C@@H](Cc1c[nH]c2ccc(O)cc12)C(=O)O | inactive | 34.6 µM (active) and inactive | inactive | inactive | inactive | inactive | inactive | inactive | inactive | inactive | inactive | inactive | inactive |  |  | 
16 | COCC(C)N (stereo unspecified) | inactive | inactive | inactive | inactive | inactive | inactive | inactive | inactive | inactive | inactive | inactive | inactive | inactive |  |  | 
